# Bst PK mod = alters activity of Bacillus stearothermophilus pyruvate kinase; purified pyruvate kinase, luminescence ATP production; ribose 5-phosphate activator present at AC10; 51,000 tested, 1.2% active; Potency, µM; in the data active means potency below about 11 µM; inconclusive means mostly about 12 µM to 25 µM;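 the screen sought inhibitors and activators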
# HADH2 inh = blocks human hydroxyacyl-CoA dehydrogenase type II. recombinant HADH2, NADH fluorescence, beta-hydroxybutyryl-CoA. 73,000 tested, 3.4% active. Q99714. Potency, µM (highest dose often 57.1 µM), hits mostly inhibitors; further: nearly all actives have a fitted effect of over 60% in size
#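 20 nM HADH2 + cpd, 15 min RT; add 1 mM NAD+/90 uM beta-hydroxybutyryl-CoA; kinetic fluorescence 360/450 nm, 4 min. Tris-HCl pH 9.0, 0.01% Tween-20.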
# ERK AVP block = inhibitors of vasopressin-stimulated ERK signaling pathway; HEK293-V1b, vasopressin-stimulated pERK AlphaScreen; Potency, µM (highest dose often 57.5 µM), most hits filed as inhibitors; 72,000 tested, 0.99% active; further: nearly all actives have a fitted effect of over 55% in size
#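 HEK293 cells stably expressing V1b receptor, seeded overnight in 1% FBS, were treated with compounds for 30 min at 37C, then stimulated 5 min with 25 nM vasopressin; phospho-ERK read by AlphaScreen SureFire after lysis.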
# HSD17B inhib = HSD17B dehydrogenase inhibition; Q99714; recombinant HSD17B10, NADH fluorescence kinetic; Potency, µM (series often up to 57.1 µM), actives largely listed as inhibitors; 75,000 tested, 7.6% active;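 further: the protocol describes HADH2 (HSD17B10) and not the HSD17B4 of the title; nearly all actives have a fitted effect of over 70% in size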
#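 His-tagged E. coli-expressed HADH2 at 20 nM in 100 mM Tris-HCl pH 9.0 with 0.01 % Tween-20, preincubated 15 min with compound at room temperature. Reaction with 1 mM NAD+ and 90 uM beta-hydroxybutyryl coenzyme A; NADH fluorescence (360/450 nm) read kinetically over 4 min, last minus first point.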
# FLuc inh = firefly luciferase inhibition | AID 411 | P08659 | purified firefly luciferase, luminescence, 8 min | Potency, µM (titrated, usually from 57.1 µM), actives largely listed as inhibitors | 72,000 tested, 2.2% active; further: nearly all actives have a fitted effect of over 40% in size
#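 Here, luciferase activity is measured as luminescence following an 8 min room-temperature reaction at 10 uM ATP, pH 7.2. Every library sample is titrated.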
# ALOX15 inhib = 15-hLO (ALOX15) enzyme inhibition | AID 887 | purified 15hLO-1, xylenol orange hydroperoxide absorbance | P16050 | 74,000 tested, 1.4% active | Potency, µM (top dose mostly 57.1 µM), actives largely listed as inhibitors; further: nearly all actives have a fitted effect of over 55% in size
# Target sequence (P16050 whole entry, looked up): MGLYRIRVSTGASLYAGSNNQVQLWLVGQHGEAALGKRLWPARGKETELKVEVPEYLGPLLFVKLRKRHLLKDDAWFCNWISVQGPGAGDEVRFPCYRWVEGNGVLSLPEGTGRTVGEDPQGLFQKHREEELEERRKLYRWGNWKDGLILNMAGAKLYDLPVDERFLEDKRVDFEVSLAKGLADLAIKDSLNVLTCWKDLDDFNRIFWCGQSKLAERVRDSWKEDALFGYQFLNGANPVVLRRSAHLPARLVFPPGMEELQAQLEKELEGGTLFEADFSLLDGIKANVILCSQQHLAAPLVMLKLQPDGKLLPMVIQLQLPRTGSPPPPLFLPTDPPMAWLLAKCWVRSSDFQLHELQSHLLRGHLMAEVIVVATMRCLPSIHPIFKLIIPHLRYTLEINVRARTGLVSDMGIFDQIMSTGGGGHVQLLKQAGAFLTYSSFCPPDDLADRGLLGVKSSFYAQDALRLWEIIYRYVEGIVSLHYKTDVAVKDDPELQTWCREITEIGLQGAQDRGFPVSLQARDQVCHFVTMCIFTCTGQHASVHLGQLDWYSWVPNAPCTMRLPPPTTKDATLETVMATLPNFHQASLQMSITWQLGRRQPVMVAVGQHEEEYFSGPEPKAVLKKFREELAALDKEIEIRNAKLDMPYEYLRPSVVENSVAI
#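 40 nM 15hLO-1 + cpd, 15 min RT; start w/ 50 uM AA (final), 6 min RT; stop/detect w/ 200 uM XO + 300 uM Fe(II) in 50 mM H2SO4, 30 min; A573/A405. Buffer 25 mM Hepes pH 7.5, 0.01% Triton X-100. No-enzyme wells as negative control.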
# Hits are given with their value; 0 = inactive; ? = inconclusive; - = no result given; [ ] = remark or other dose. Only some compounds are listed: those with a hit (about 11% of all), similar ones and a draw of the others. Unless noted, the call rests on the fitted dose curve; in most records, active means well fitted curve in the direction sought with a large enough effect; inconclusive means small, poorly fitted or top-dose-only effect, or another doubt; inactive means no such curve, though single readings can be large; an effect the other way counts as inactive or inconclusive.
SMILES,Bst PK mod,HADH2 inh,ERK AVP block,HSD17B inhib,FLuc inh,ALOX15 inhib
CC1CC[C@@]2(C(=O)O)CCC3(C)C(=CCC4[C@]5(C)CC(O)C(O)[C@](C)(CO)C5C(O)C[C@@]43C)C2C1C (some centres not stated),-,-,0,0,-,0
COc1ccc2cnn(Cc3ccccc3)c(=O)c2c1OC,?,0,0,25.1µM,0,0
O=C(CN1CCN(C2CCCCC2)CC1)c1ccc2cc[nH]c2c1,-,?,-,32µM,0,0
O=C(CSc1nnnn1-c1ccccc1)NC(=O)Nc1ccc2c(c1)OCCO2,-,0,0,0,16µM,0
FC(F)(F)c1ccccc1-c1ccc2ncnc(NCc3cccnc3)c2c1,-,0,0,0,0[2.29 µM],0
Cc1[nH]c2ccc(Br)cc2c(=O)c1CN1CCCCC1,0,0,0,0,0,0
CN1[C@H](Cc2ccccc2)C=C[C@]1(C)C(=O)NCC1CC1,-,0,0,0,-,0
COc1cccc(Cn2c(=O)c(-c3cccs3)nc3cnc(OCc4ccccc4)nc32)c1,-,0,0,10µM,0[11.4 µM],0
COc1cc2cc(CN(Cc3nnnn3C3CCCC3)C3CCCC3)c(=O)[nH]c2cc1OC,0,0,?,32µM,0,0
CN(C)C=NC(=O)/C(C#N)=C1\CCc2ccccc2N1,-,0,0,0,0,7.94µM
COc1ccccc1NC(=O)C1=C(C)NC(SCC(=O)c2ccc(C)cc2)=C(C#N)C1c1ccco1 (configuration not stated),0,-,-,-,0,-
COC(=O)c1ccc2nc(NC(=O)CN3C(=O)CCC3=O)sc2c1,0,25µM,0,0,0,0
COCC(=O)N1CCC[C@@]2(CCN(C(=O)Nc3cccc(C#N)c3)C2)C1,-,0,?,0,0[11.4 µM],0
Cc1cnc(NC(=O)COc2ccccc2Cl)s1,1.4,0,0,0,1.3µM,0
C[N+]1(CCC[N+]2(C)C[C@H]3[C@H](C2)[C@H]2C=C[C@@H]3CC2)CCOCC1 (some centres not stated),-,0[11.4 µM],0[11.5 µM],0[11.4 µM],0[11.4 µM],?
O=C(COc1ccccc1O)Nc1ccccc1Cl,-,0,0,0,0,0
O=c1c2ccccc2nc2c3ccccc3c3nncn3n12,0.9,0,0,0,0,0
CC(C)COc1ccc(-c2nnc(-c3ccncc3)o2)cc1,2.3,0,0,16µM,0,0
O=C(Nc1cccc(F)c1)N1CC[C@@]2(CCCN(C(=O)c3cccc(F)c3)C2)C1,-,0,0,0,0[11.4 µM],0
O=C(O)c1cc(=O)[nH]c(SCc2ccccc2)n1,-,0[11.4 µM],0[11.5 µM],0[11.4 µM],0[11.4 µM],0[11.4 µM]
COc1ccccc1CNc1cc(-c2c(C)noc2C)ncn1,-,0,0,0,0[2.29 µM],0
CCOC(=O)CNC(=O)c1sc2nc(C)cc(C)c2c1N,0,0,0,32µM,0,0
OCCSc1nncn1/N=C/c1c[nH]c2ccccc12,-,0,0,0,0,0
N#CC1=C2SCN(c3ccccc3)CN2C(=O)CC1c1ccccc1Cl (configuration not stated),-,1.6µM,0,32µM,0,?
CC1CCN(CC(=O)N2c3ccccc3Sc3cc4ccccc4cc32)CC1,-,0[11.4 µM],0[11.5 µM],0[11.4 µM],0[11.4 µM],0[11.4 µM]
SMILES,Bst PK mod,HADH2 inh,ERK AVP block,HSD17B inhib,FLuc inh,ALOX15 inhib
CC(=O)OCC1OC(c2ccccc2)C(OC(C)=O)C(OC(C)=O)C1OC(C)=O (configuration not stated),-,0,0,0,0,0
CCOC(=O)CCN1C(=O)[C@H]2[C@H]3[C@H](O)[C@H](O)C/C(=N/O[C@@H]4O[C@@H](COC(C)=O)[C@@H](OC(C)=O)[C@@H](OC(C)=O)[C@H]4OC(C)=O)[C@H]3CC[C@@H]2C1=O,-,0[11.4 µM],0[11.5 µM],0[11.4 µM],0[11.4 µM],0[11.4 µM]
N#C/C(=C\c1ccc(O)c(O)c1)C(=O)NCCCCc1ccccc1,-,?,40µM,0,0,1.6µM
CC(C)(C)C(=O)Nc1ccc(-c2cn3ccsc3n2)cc1,1.6,0,0,0,1µM,0
NS(=O)(=O)c1ccc(CCNc2cc(=O)n(Cc3ccc(F)cc3)c(=O)[nH]2)cc1,0,0,0,25µM,0,0
C=CC(C1=CC(=O)C(OC)=CC1=O)c1ccc(OC)cc1 (configuration not stated),-,-,0,0,-,7.9µM
Cc1c(NC(=O)c2ccccc2N)cccc1C(=O)O,0,0,0,?,0,0
Cc1cc(CNC(=O)[C@H](C)[C@H]2C[C@]2(C)[C@H](NC(=O)OCc2ccccc2)c2ccccc2)nn1C,-,0,0,0,-,-
Cn1c(=O)c(-c2ccccc2)nc2cnc(N3CCOCC3)nc21,-,0,0,?,0[11.4 µM],0
COc1ccc(S(=O)(=O)N(C)CC(=O)O)cc1C,-,0,-,0,-,0
Fc1ccc([C@H]2CCNCC2COc2ccc3c(c2)OCO3)cc1 (some centres not stated),-,-,0,0,-,0
COC(=O)C12CC3(CCC4C5C(C(OCc6ccccc6)C41)C52)OCCO3 (configuration not stated),-,0[11.4 µM],0[11.5 µM],0[11.4 µM],-,0[11.4 µM]
CCn1c(=O)c2cc(C(=O)Nc3cc(C)on3)sc2c2ccccc21,-,0,0,?,0,0
Cc1c(C(=O)N2CCN(c3ccccc3)CC2)sc2ncnc(N3CCN(c4ccccc4)CC3)c12,0,0,0,0,0,0
CCc1nnc(NC(=O)CCC(=O)N2CCN(Cc3ccc(Cl)cc3)CC2)s1,0,0,?,0,0,0
CN(C)c1ccc2nc3c(C(=O)O)cc(=O)c(O)c-3oc2c1,-,4µM,0[11.5 µM],?,0[11.4 µM],0[11.4 µM]
N[C@H](CCCC(=O)O)C(=O)O,-,0,0,0,0,0
Cc1ccc(Cn2nnc3c(=O)n(CC(=O)N4CCCc5ccccc54)cnc32)cc1,0,0,0,0,0,0
COc1cc(OC)cc(-c2cc3nc4c(c(N5CCN(c6ncccn6)CC5)n3n2)CCCC4)c1,0,?,0,3.16µM,0,0
O=C(NC1CCCCC1)N1CCCCCCC1,0,0,0,0,0,0
c1nnc2c3c4c(sc3ncn12)CCCC4,0,0,0,0,0,0
CCNc1ncc2nc(C)c(=O)n(Cc3ccc(F)cc3)c2n1,-,0,0,7.9µM,0[11.4 µM],0
c1nc2sc3c(c2c2nnnn12)CCCC3,-,?,?,25µM,0,0
Cc1cc(-n2c(=O)c(C#N)cc3c(=O)n4cccc(C)c4nc32)no1,0,3.16µM,0,15.8µM,0,0
COc1ccc(S(=O)(=O)Nc2ccccc2C(=O)NCc2ccco2)cc1Br,0,0,0,20µM,0,0
Cc1ccc(C)c(NS(=O)(=O)c2cc(C(=O)O)ccc2Cl)c1,-,0,-,0,-,0
COC(=O)NC(/C(C(=O)OC)=C(\C)NCc1ccccc1)c1cccc(C)c1 (configuration not stated),-,0[11.4 µM],0[11.5 µM],0[11.4 µM],-,0[11.4 µM]
Cc1cc(-c2ccc(Cl)cc2)n2nc(N)nc2n1,?,32µM,?,32µM,0,0
CCC1=C2CC[C@H]3C(=O)N(CC)C(=O)[C@H]3[C@H]2[C@@]2(Cc3ccccc3)C(=NCC3CC3)OC(=O)N2C1=O,-,-,0,0,-,-

# Compound activity (PubChem)
